Screening data from PubChem BioAssay.
The list is not random: actives were taken first. Their share in the collection is about 9.2%.
NPC1 promoter act = activators of NPC1 promoter; AID 485313; Huh7 NPC1 promoter luciferase reporter, 24 h; 320,000 compounds, 2.4% hits; Potency, µM (highest dose often 9.22 µM), hits mostly activators; also: nearly all actives have a fitted effect of over 60% in size
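Readout is luciferase luminescence, reflecting NPC1 promoter activation in stably transfected Huh7 cells after 24 h compound exposure at 37 °C in reduced-serum medium with 10% FBS.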
Rab9 prom act = activates the Rab9 promoter; Huh7 Rab9 promoter-luciferase reporter, luminescence, 24 h; Potency, µM (series often up to 9.22 µM), hits mostly activators; 320,000 compounds, 2.8% hits; also: nearly all actives have a fitted effect of over 60% in size
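Using Huh7 cells stably transfected with Rab9 promoter–luciferase, compounds were incubated 24 h at 37 °C, 5% CO2; luciferase luminescence was read 10 min after reagent addition.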
ELG1 genotoxic = induces genotoxicity in HEK293T cells with luciferase-tagged ELG1. AID 504466. HEK293T ELG1-luciferase reporter, luminescence, 16 h. Potency, µM (series often up to 46 µM), actives largely listed as activators. 330,000 compounds, 1.3% hits; also: nearly all actives have a fitted effect of over 60% in size
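Step 1: seed 2,000 HEK293T ELG1-luciferase cells per well. Step 2: add compound or DMSO, incubate 16 hr at 37 °C. Step 3: ONE-Glo, 30 min at room temperature, read luminescence.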
SMN2 splice enh = SMN2 splice variant enhancement; HEK293 SMN2-luciferase splicing reporter, luminescence, 30-36 h; 210,000 compounds, 2.8% hits; Potency, µM (top dose mostly 46.1 µM), usual class: activators; AID 1458; also: nearly all actives have a fitted effect of over 55% in size
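HEK293 cells carry an SMN2 minigene-luciferase reporter in which exon 7 inclusion puts luciferase in frame. Cells were seeded at 2000 cells/well, attached for 10-12 hours, then exposed to compounds for 30-36 hours at 37C before ONE-Glo luminescence.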
ELG1 DNA repair = inhibitors of ELG1-dependent DNA repair in HEK293T cells; Potency, µM (titrated, usually from 46.1 µM), usual class: inhibitors; HEK293T ELG1-luciferase reporter, luminescence, 16 h; DNA damage induced by 5-fluorouridine; 330,000 compounds, 2.3% hits; also: nearly all actives have a fitted effect of over 55% in size
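In this reporter screen, reduction of luminescence relative to DMSO vehicle indicated activity. Compounds and 5-fluorouridine were added together to 2,000 cells per well, incubated for 16 hr at 37 °C, then developed with ONE-Glo.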
FLuc counter = counter-screen for miR-21 project: firefly luciferase inhibitors or activators; purified FLuc, Km substrates, luminescence inhibition; Potency, µM (series often up to 57.5 µM), usual class: inhibitors; 360,000 compounds, 6.9% hits; also: nearly all actives have a fitted effect of over 55% in size
Target sequence (P08659 whole entry, looked up): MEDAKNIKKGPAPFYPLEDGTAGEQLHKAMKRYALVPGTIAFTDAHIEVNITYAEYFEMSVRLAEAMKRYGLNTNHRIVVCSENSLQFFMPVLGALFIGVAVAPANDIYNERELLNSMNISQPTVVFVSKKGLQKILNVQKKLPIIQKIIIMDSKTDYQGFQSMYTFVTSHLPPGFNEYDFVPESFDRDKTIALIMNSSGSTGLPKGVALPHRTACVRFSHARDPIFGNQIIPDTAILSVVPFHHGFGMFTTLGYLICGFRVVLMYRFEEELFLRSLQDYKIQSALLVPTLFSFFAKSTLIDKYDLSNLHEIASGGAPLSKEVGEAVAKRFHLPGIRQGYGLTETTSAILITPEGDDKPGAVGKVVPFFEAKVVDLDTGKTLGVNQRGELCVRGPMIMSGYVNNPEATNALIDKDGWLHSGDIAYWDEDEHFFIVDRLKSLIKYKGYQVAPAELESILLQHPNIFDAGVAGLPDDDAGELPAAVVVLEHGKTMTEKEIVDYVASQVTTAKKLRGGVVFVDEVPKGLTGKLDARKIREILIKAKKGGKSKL
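Biochemical qHTS of compounds, final roughly 60 µM downward over six points, against 10 nM purified firefly luciferase using Km concentrations of substrates (10 uM D-luciferin, 10 uM ATP) in Tris acetate pH 7.5 buffer; luminescence output.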
Hits are given with their value; [ ] = remark or other dose. Calls follow the shape of the dose curve; as a rule, active = well fitted curve in the direction sought with a large enough effect; inconclusive = small, poorly fitted or top-dose-only effect, or another doubt; inactive = no such curve, though single readings can be large; an effect the other way counts as inactive or inconclusive.

How did Cc1nc(Nc2ccc3c(c2)OCCO3)c2oc3ccccc3c2n1 do in these assays?
NPC1 promoter act: inactive; Rab9 prom act: inactive; ELG1 genotoxic: inactive; SMN2 splice enh: inactive; ELG1 DNA repair: inactive; FLuc counter: inconclusive

Results for COc1ccc(-c2cc(C(=O)NCCN3CCOCC3)c3ccccc3n2)cc1 ?
NPC1 promoter act: inactive; Rab9 prom act: inactive; ELG1 genotoxic: inactive; SMN2 splice enh: inactive; ELG1 DNA repair: inactive; FLuc counter: 17µM

How did CCOC(=O)N1CCc2c(sc(NC(=O)C3COc4ccccc4O3)c2C(N)=O)C1 (stereo unspecified) do in these assays?
NPC1 promoter act: inactive; Rab9 prom act: inactive; ELG1 genotoxic: inactive; ELG1 DNA repair: inconclusive; FLuc counter: inactive

What do the screens show for `CCOc1ccc(CCNC(=O)c2sc3nc4n(c(=O)c3c2C)CCC4)cc1OCC`?
NPC1 promoter act: inactive; Rab9 prom act: inactive; ELG1 genotoxic: inactive; ELG1 DNA repair: 6.5µM; FLuc counter: inactive

How did O=C(Nc1cccc(NC(=O)c2cccs2)c1)c1ccc(F)cc1 do in these assays?
NPC1 promoter act: inactive; Rab9 prom act: inactive[1.84 µM]; ELG1 genotoxic: inactive; ELG1 DNA repair: inactive; FLuc counter: 21µM

What do the screens show for `O=C(Nc1nnc(-c2cccnc2)s1)c1cccs1`?
NPC1 promoter act: inconclusive; Rab9 prom act: inactive; ELG1 genotoxic: inconclusive; ELG1 DNA repair: inconclusive; FLuc counter: 12µM

What do the screens show for `CCCc1cc(NCc2ccccn2)n2nc(C)c(-c3ccccc3)c2n1`?
NPC1 promoter act: inactive; Rab9 prom act: inactive; ELG1 genotoxic: inactive; ELG1 DNA repair: 21µM; FLuc counter: inactive

Results for c1ccc2nc(SCc3cn4ccccc4n3)cnc2c1 ?
NPC1 promoter act: inconclusive; Rab9 prom act: inconclusive; ELG1 genotoxic: inactive; SMN2 splice enh: inconclusive; ELG1 DNA repair: inconclusive; FLuc counter: inconclusive

How did Cc1ccc2c(CC(=O)Nc3ccc(N4CCN(C)CC4)cc3C)coc2c1 do in these assays?
NPC1 promoter act: inconclusive; Rab9 prom act: inactive; ELG1 genotoxic: inactive; SMN2 splice enh: inactive; ELG1 DNA repair: inactive; FLuc counter: 8.49µM

What do the screens show for `O=C1NC(=Nc2ccc(O)cc2)S/C1=C/c1ccco1`?
NPC1 promoter act: inactive; Rab9 prom act: inactive; ELG1 genotoxic: inactive; SMN2 splice enh: inactive; ELG1 DNA repair: inactive; FLuc counter: inactive

Results for COc1ccccc1C(=O)O/N=C(\c1ccccc1)c1ccncc1 ?
NPC1 promoter act: inactive; Rab9 prom act: inactive; ELG1 genotoxic: inactive; SMN2 splice enh: inactive; ELG1 DNA repair: inactive; FLuc counter: inactive

How did C/C(=N\NC(=O)c1ccc(CN2CCc3ccccc3C2)cc1)c1ccccc1O do in these assays?
NPC1 promoter act: inactive; Rab9 prom act: inactive; ELG1 genotoxic: inactive; SMN2 splice enh: inactive; ELG1 DNA repair: 3.3µM; FLuc counter: inactive

What do the screens show for `Cn1c(=O)c2c(nc(NCc3ccco3)n2C)n(C)c1=O`?
NPC1 promoter act: inactive; Rab9 prom act: inactive; ELG1 genotoxic: inactive; ELG1 DNA repair: inactive; FLuc counter: inactive

What do the screens show for `CC(=O)c1cccc(NC(=O)c2ccc(CN3CCc4ccccc4C3)cc2)c1`?
NPC1 promoter act: inactive; Rab9 prom act: inactive; ELG1 genotoxic: inactive; ELG1 DNA repair: 8.2µM; FLuc counter: inconclusive

How did COc1cccc(NC(=O)CN(C)C(=O)c2ccc(OCc3ccccc3)c(OC)c2)c1 do in these assays?
NPC1 promoter act: inactive; Rab9 prom act: inactive; ELG1 genotoxic: inactive; ELG1 DNA repair: inactive; FLuc counter: inactive

How did CCOC(=O)c1c(N)sc(-c2ccccc2)c1C do in these assays?
NPC1 promoter act: inactive; Rab9 prom act: inactive; ELG1 genotoxic: inconclusive; SMN2 splice enh: inactive; ELG1 DNA repair: inconclusive; FLuc counter: 17µM

What do the screens show for `COc1ccc2c(c1)c1c(C)c3cnccc3c(C)c1n2CCCN`?
SMN2 splice enh: inactive[9.22 µM]

Results for CN(C)S(=O)(=O)c1cccc(NC(=S)NCCCn2ccnc2)c1 ?
NPC1 promoter act: inactive; Rab9 prom act: inactive; ELG1 genotoxic: inactive; SMN2 splice enh: inactive; ELG1 DNA repair: inactive; FLuc counter: inactive
